# Measured values published in PubChem BioAssay (NCI).
# Compounds without any hit were thinned out: in the full panel of roughly 83,000, 20% have a hit.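 Cells were grown in 96-well plates and exposed to the test compound at a single concentration for 48 hours; results are reported as percent growth, with values below 10 considered active.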 Unmarked numbers belong to inactive results. Active and inactive are the calls of the source.
# Legend:
# Assay in all cases: NCI-60 one-dose screen, 48 h (100 = growth as untreated, 0 = no growth, -100 = all killed)
# NCI-H23 lung = conditions: 10 µM unless noted
# NCI-H226 lung = conditions: 10 µM unless noted
# DU-145 prostate = conditions: 10 µM unless noted
# MDA-MB-231 breast = conditions: 10 µM unless noted
# SF-268 CNS = conditions: 10 µM unless noted
# M14 melanoma = conditions: 10 µM unless noted
# HCT-15 colon = conditions: 10 µM
# SNB-75 CNS = conditions: 10 µM unless noted
# U251 CNS = conditions: 10 µM unless noted
# PC-3 prostate = conditions: 10 µM unless noted
# UACC-62 melanoma = conditions: 10 µM unless noted
# OVCAR-8 ovarian = conditions: 10 µM unless noted
# OVCAR-5 ovarian = conditions: 10 µM unless noted
# SK-OV-3 ovarian = conditions: 10 µM unless noted
# OVCAR-3 ovarian = conditions: 10 µM unless noted
# NCI/ADR-RES ovarian = conditions: 10 µM unless noted
# MDA-MB-435 melanoma = conditions: 10 µM unless noted
# MCF7 breast = conditions: 10 µM unless noted
# HCT-116 colon = conditions: 10 µM unless noted
# KM12 colon = conditions: 10 µM unless noted
SMILES,growth (NCI-H23 lung),growth (NCI-H226 lung),growth (DU-145 prostate) [%],growth (MDA-MB-231 breast) [%],growth (SF-268 CNS) [%],growth (M14 melanoma),growth (HCT-15 colon) [%],growth (SNB-75 CNS),growth (U251 CNS) [%],growth (PC-3 prostate) [%],growth (UACC-62 melanoma) [%],growth (OVCAR-8 ovarian) [%],growth (OVCAR-5 ovarian) [%],growth (SK-OV-3 ovarian),growth (OVCAR-3 ovarian),growth (NCI/ADR-RES ovarian),growth (MDA-MB-435 melanoma),growth (MCF7 breast) [%],growth (HCT-116 colon) [%],growth (KM12 colon) [%]
N#CC1=C(N)Oc2cc3c(cc2C1c1cccs1)OCO3 (configuration not stated),15.2%,47.6%,15.5,41.8,47.3,15.1%,35.5,-14.9% (active),25.4,24,31.1,35.1,52.2,7.21% (active),-15% (active),3.49% (active),-7.43% (active),15.7,21.2,34.2
N#CC1c2ccccc2C=CN1C(=O)c1ccc(N(CCCl)CCCl)cc1 (configuration not stated),89.3%,78.2%,111,92.9,95.9,116%,81.4,79.6%,,81.1,71.7,85.7,98.6,97.3%,88.6%,83.4%,79.4%,83.5,104,98
N#[N+]c1cnc([O-])[nH]c1=O,26.9%,88%,99.9,95.5,97.5,108%,89.1,74.7%,98.3,92.7,85.6,88.7,83.9,94%,,-8.91% (active),106%,100,108,100
O=C(c1cccs1)C1NO[N+]([O-])=C1c1cccs1 (configuration not stated),4.55% (active),-0.733% (active),120,86.2,109,-40.2% (active),64.9,-11.5% (active),64,57.1,88.7,24.5,114,118%,-10.4% (active),47.5%,72.9%,81.8,25.6,74.8
COc1ccc(NP2(=O)OCC(C)(N)CO2)cc1 (configuration not stated),92%,105%,102,106,96.2,101%,89.3,95.7%,,84.5,99.9,101,102,103%,107%,98.2%,108%,99.6,98.8,91.8
